From PubChem BioAssay (EPA / NIEHS) come the findings set out here.

Active and inactive are the calls of the source. How the source made its calls: active means hit-call score of the fitted dose curve at least 0.9, where 1 is the maximum; inactive means score below 0.9.

The nature of assay [1]: ATG_CRE_CIS: Attagene CIS-FACTORIAL HepG2 Assay for human cAMP Responsive Element (CRE) binding protein 3 (AID 2282926). The following applies: HepG2 CRE cis-reporter, Attagene multiplexed mRNA; actives raise or lower the signal. The essentials:
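HepG2 cells transiently transfected with cis-element-driven multiple reporter transcription units; CRE reporter mRNA measured 24 h after dosing by RT-PCR, 6-FAM labelling, HpaI digestion and capillary electrophoresis. Bidirectional fit versus DMSO baseline.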

Assay [2] concerns the target CCAAT/enhancer-binding protein beta (Homo sapiens) (UniProt P17676). As to the kind of experiment: ATG_C_EBP_CIS: Attagene CIS-FACTORIAL HepG2 Assay for human CCAAT/Enhancer Binding Protein (C/EBP) beta (AID 2282927). The following applies: HepG2 Attagene cis-factorial transcription factor reporter; actives raise or lower the signal. The essentials:
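Transiently transfected HepG2 (MRTU library, endogenous TF-driven promoters); 24 h dosing; total RNA → oligo(dT) RT → PCR → 6-FAM primer extension → HpaI digest → CE; fit bidirectionally vs DMSO.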

The target of assay [3] is Aryl hydrocarbon receptor (Homo sapiens) (UniProt P35869). The assay is described as follows: ATG_Ahr_CIS: Attagene CIS-FACTORIAL HepG2 Assay for human Aryl Hydrocarbon Receptor (Ahr) (AID 2282930). The following applies: HepG2 AhR cis-factorial reporter transcription; actives raise or lower the signal. The essentials: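 Read-out: reporter mRNA quantified by RT-PCR with fluorescent primer extension and capillary electrophoresis. Human HepG2 liver cells carried transfected cis-promoter reporter units and were exposed to chemical for 24 h; gain or loss fitted relative to DMSO.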
Aryl hydrocarbon receptor (Homo sapiens), sequence (P35869 whole entry, looked up): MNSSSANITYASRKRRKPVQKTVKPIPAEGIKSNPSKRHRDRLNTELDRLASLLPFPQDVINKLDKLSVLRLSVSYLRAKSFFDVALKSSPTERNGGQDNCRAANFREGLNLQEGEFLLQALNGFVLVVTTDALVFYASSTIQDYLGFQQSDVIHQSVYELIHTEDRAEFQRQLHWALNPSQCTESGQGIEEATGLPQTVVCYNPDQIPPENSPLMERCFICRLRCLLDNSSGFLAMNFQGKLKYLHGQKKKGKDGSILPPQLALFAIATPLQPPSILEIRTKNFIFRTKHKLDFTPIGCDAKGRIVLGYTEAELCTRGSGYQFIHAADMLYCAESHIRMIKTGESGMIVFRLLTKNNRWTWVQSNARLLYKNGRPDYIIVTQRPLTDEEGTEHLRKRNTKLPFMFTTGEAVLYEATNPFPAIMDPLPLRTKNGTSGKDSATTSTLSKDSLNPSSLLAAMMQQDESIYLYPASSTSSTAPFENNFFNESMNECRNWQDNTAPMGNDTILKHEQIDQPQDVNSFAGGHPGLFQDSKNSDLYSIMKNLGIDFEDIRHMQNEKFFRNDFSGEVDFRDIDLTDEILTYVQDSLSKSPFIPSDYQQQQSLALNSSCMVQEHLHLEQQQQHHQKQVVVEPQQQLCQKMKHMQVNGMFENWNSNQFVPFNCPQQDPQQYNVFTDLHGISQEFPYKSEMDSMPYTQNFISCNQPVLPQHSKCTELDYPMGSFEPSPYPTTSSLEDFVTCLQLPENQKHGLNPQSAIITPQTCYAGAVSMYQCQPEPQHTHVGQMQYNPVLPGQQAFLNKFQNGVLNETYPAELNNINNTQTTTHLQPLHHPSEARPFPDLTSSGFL

Assay [4] is described as follows: ATG_AP_1_CIS: Attagene CIS-FACTORIAL HepG2 Assay for human Activator Protein 1 (AP-1) (AID 2282931). To be noted: HepG2 Attagene cis-factorial AP-1 reporter mRNA; actives raise or lower the signal. Put shortly:
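We transfected HepG2 cells transiently with a set of cis-regulated reporter transcription units, dosed them for 24 h, and quantified reporter mRNA via RT-PCR and capillary electrophoresis, scoring gain or loss of signal relative to DMSO.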

Assay [5] can be described thus: ATG_AP_2_CIS: Attagene CIS-FACTORIAL HepG2 Assay for human Activator Protein 2 (AP-2) (AID 2282932). To be noted: HepG2 AP-2 cis-reporter, Attagene transcription factor profiling; actives raise or lower the signal. Put shortly:
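HepG2 cells transiently transfected with cis-element reporter units and exposed for 24 h. Reporter mRNA measured by RT-PCR, FAM labelling, HpaI digestion and capillary electrophoresis. Changes in either direction fitted relative to DMSO.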

The nature of assay [6]: ATG_BRE_CIS: Attagene CIS-FACTORIAL HepG2 Assay for human Bone Morphogenetic Protein (BMP) Response Element (BRE) (AID 2282933). To be noted: HepG2 BMP response element reporter, Attagene transcription factor profiling; actives raise or lower the signal. The essentials:
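After a 24 h chemical treatment, transiently transfected HepG2 cells were lysed for RNA; reporter transcripts were quantified by fluorescent RT-PCR and capillary electrophoresis, normalised to DMSO.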

Assay [7] can be described thus: ATG_E_Box_CIS: Attagene CIS-FACTORIAL HepG2 Assay for human Enhancer Box (E-box) (AID 2282936). The following applies: HepG2 E-box cis-reporter transcription, actives raise or lower the signal. Put shortly:
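HepG2 cells transiently transfected with multiplexed cis-element reporter units, dosed 24 h; reporter mRNA quantified by RT-PCR, 6-FAM labelling, HpaI digestion and capillary electrophoresis. E-box (USF1) signal fitted bidirectionally vs DMSO.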

Assay [8] is described as follows: ATG_M_61_CIS: Attagene CIS-FACTORIAL HepG2 Assay for M61 Transcription Factor (Internal Marker) (AID 2282937). The following applies: HepG2 Attagene CIS-FACTORIAL M61 internal marker reporter; actives raise or lower the signal. The essentials: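 Multiplexed reporter mRNA assay, HepG2 human hepatoma cells, 24 h treatment. Signal: FAM-labelled, HpaI-digested RT-PCR fragments by CE. Fit: bidirectional, baseline DMSO.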

Assay [9] can be described thus: ATG_EGR_CIS: Attagene CIS-FACTORIAL HepG2 Assay for human Early Growth Response 1 (EGR1) (AID 2282938). The following applies: HepG2 Attagene CIS-FACTORIAL EGR reporter mRNA; actives raise or lower the signal. The essentials:
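Multiplexed cis-reporter system in human hepatoma HepG2 cells, transiently transfected. Cells are dosed for 24 h; reporter transcripts are amplified, fluorescently tagged and sized by capillary electrophoresis, with DMSO as negative control.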

A short description of assay [10]: ATG_M_19_CIS: Attagene CIS-FACTORIAL HepG2 Assay for M19 Transcription Factor (Internal Marker) (AID 2282939). To be noted: HepG2 Attagene CIS-FACTORIAL M19 internal marker reporter; actives raise or lower the signal. The essentials: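 In this multiplexed cell assay, transiently transfected HepG2 reporter units report endogenous transcription-factor activity; after 24 hours of treatment, labelled reporter cDNA fragments are quantified by capillary electrophoresis and fitted bidirectionally against DMSO.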

Assay [11] in a line: ATG_Ets_CIS: Attagene CIS-FACTORIAL HepG2 Assay for human Erythroblast Transformation Specific (ETS) (AID 2282941). To be noted: HepG2 ETS cis-reporter transcription, actives raise or lower the signal. The essentials:
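HepG2 cells transfected with multiple cis-regulated reporter units measuring endogenous ETS-driven transcription, 24 h after dosing. Reporter mRNA quantified by RT-PCR with capillary electrophoresis; bidirectional fit relative to DMSO.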

The target of assay [12] is Hepatocyte nuclear factor 3-beta (Homo sapiens) (UniProt Q9Y261). The assay is described as follows: ATG_FoxA2_CIS: Attagene CIS-FACTORIAL HepG2 Assay for human Forkhead box A2 (FOXA2) (AID 2282942). The following applies: HepG2 cis-reporter transcription factor activity, 24 h; actives raise or lower the signal. The essentials: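 Multiplexed cis-element reporter assay in transiently transfected HepG2. Twenty-four hours post-dosing, RNA was reverse-transcribed, amplified, FAM-labelled, HpaI-digested and separated by CE. Activity gain or loss relative to DMSO.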
Hepatocyte nuclear factor 3-beta (Homo sapiens), sequence (Q9Y261 whole entry, looked up): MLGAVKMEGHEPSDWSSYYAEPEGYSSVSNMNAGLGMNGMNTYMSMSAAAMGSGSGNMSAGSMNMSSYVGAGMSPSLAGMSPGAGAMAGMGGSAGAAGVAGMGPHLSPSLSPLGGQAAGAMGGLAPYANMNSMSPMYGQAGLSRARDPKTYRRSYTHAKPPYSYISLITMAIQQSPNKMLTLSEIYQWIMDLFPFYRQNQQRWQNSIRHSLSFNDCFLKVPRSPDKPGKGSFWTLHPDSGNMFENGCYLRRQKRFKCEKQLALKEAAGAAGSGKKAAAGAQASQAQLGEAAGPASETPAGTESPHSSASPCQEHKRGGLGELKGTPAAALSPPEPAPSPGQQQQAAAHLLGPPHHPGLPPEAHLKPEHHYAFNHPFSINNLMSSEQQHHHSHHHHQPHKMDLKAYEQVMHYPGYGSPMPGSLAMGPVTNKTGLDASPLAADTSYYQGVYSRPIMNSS

The nature of assay [13]: ATG_FoxO_CIS: Attagene CIS-FACTORIAL HepG2 Assay for human Forkhead box O (FoxO) (AID 2282943). The following applies: HepG2 Attagene cis-reporter, FoxO element, mRNA; actives raise or lower the signal. The essentials:
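Read-out: fluorescence of 6-FAM-labelled reporter cDNA fragments resolved by capillary electrophoresis. Transiently transfected HepG2 cells were dosed for 24 h; activity fitted in both directions relative to DMSO controls.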

Assay [14] can be described thus: ATG_GATA_CIS: Attagene CIS-FACTORIAL HepG2 Assay for human GATA Binding Protein (AID 2282944). The following applies: HepG2 GATA cis-element reporter, Attagene multiplex mRNA; actives raise or lower the signal. Put shortly: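 Measures endogenous transcription factor-driven reporter mRNA in HepG2 cells transiently carrying cis-regulated constructs. 24 h dosing; RNA via oligo(dT) reverse transcription, PCR, HpaI digestion, capillary electrophoresis; fitted relative to DMSO.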

A short description of assay [15]: ATG_GLI_CIS: Attagene CIS-FACTORIAL HepG2 Assay for human Zinc Finger Protein GLI1 (AID 2282945). To be noted: HepG2, Attagene cis-factorial reporter mRNA, GLI element; actives raise or lower the signal. Put shortly: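 Transiently transfected HepG2 cells report endogenous transcription factor activity via cis-element-driven reporter units. After 24 h compound exposure, reporter mRNA was measured by RT-PCR with capillary electrophoresis; bidirectional fitting against DMSO baseline.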

A short description of assay [16]: ATG_DR4_LXR_CIS: Attagene CIS-FACTORIAL HepG2 Assay for human Liver X Receptor (LXR), DR4 submotif (AID 2282929). The following applies: HepG2 Attagene DR4 cis-reporter, mRNA transcription; actives raise or lower the signal. The essentials: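 Transiently transfected HepG2 liver cells; cis-regulated reporters; 24 h dosing. RT-PCR plus CE read-out of reporter mRNA. DMSO baseline, bidirectional curve fitting.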

The target in assay [17] is Transcription factor E2F1 (Homo sapiens) (UniProt Q01094). As to the kind of experiment: ATG_E2F_CIS: Attagene CIS-FACTORIAL HepG2 Assay for human E2F Transcription Factor 1 (AID 2282935). The following applies: HepG2 Attagene cis-reporter, E2F reporter RNA transcripts; actives raise or lower the signal. Put shortly:
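Endogenous E2F1 activity read through cis-promoter reporter units transfected into HepG2. After 24 h compound treatment, reporter mRNA measured by RT-PCR, HpaI digestion and capillary electrophoresis. Bidirectional fit versus DMSO.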

The target in assay [18] is Retinoic acid receptor alpha (Homo sapiens) (UniProt P10276). The assay is described as follows: ATG_DR5_RAR_CIS: Attagene CIS-FACTORIAL HepG2 Assay for human Retinoic Acid Receptor Alpha (RARE), DR5 submotif (AID 2282934). The following applies: HepG2 Attagene cis-factorial RARE DR5 reporter, mRNA; actives raise or lower the signal. Put shortly:
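Read-out: DR5-driven reporter transcript measured by RT-PCR, 6-FAM primer extension, HpaI digest and capillary electrophoresis. Human HepG2 liver cells carry transiently transfected cis-element reporter constructs; dosing lasts 24 h. Gain or loss of signal fitted against DMSO baseline.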

CCAAT/enhancer-binding protein beta (Homo sapiens), sequence (P17676 whole entry, looked up): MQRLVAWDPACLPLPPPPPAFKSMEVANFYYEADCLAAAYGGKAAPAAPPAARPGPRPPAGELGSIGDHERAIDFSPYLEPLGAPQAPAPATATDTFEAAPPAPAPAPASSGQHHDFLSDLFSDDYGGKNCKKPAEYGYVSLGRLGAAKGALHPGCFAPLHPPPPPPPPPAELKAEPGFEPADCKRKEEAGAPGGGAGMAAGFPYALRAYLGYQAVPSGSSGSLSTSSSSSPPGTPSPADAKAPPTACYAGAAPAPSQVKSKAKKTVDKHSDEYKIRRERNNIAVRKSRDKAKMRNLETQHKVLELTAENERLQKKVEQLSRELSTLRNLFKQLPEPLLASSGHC
Transcription factor E2F1 (Homo sapiens), sequence (Q01094 whole entry, looked up): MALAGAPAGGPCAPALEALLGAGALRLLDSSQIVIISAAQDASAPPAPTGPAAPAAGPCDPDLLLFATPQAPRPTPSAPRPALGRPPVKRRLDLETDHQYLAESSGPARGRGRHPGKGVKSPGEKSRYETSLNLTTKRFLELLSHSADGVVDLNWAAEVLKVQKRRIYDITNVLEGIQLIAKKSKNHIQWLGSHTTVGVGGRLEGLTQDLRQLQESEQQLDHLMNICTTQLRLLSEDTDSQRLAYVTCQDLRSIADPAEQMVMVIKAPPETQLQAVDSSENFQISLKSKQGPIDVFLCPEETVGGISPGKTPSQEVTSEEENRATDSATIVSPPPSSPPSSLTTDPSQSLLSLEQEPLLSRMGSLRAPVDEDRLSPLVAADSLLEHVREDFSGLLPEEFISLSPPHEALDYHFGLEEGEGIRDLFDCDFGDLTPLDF
Retinoic acid receptor alpha (Homo sapiens), sequence (P10276 whole entry, looked up): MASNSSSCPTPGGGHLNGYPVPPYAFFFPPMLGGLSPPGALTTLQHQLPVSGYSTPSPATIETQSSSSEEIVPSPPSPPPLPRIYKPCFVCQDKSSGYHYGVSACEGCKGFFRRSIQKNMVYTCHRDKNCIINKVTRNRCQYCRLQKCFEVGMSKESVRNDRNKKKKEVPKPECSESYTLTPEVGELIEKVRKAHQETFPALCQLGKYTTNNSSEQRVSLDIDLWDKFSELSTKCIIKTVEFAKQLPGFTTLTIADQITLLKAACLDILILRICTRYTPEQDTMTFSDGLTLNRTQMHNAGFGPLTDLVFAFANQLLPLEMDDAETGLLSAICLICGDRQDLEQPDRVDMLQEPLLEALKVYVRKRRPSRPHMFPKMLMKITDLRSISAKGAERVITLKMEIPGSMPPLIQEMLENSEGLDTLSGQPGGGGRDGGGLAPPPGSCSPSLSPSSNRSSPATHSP

As for `CC(=O)OCCC(C)CC(C)(C)C` (configuration not stated), the result in [1], in assay [2], in assay [3], in assay [4], in [5] and in assay [6] was inactive. Further, the outcome in assay [7], in [8], in [9], in assay [10], in [11] and in [12] was inactive. The molecule was called inactive in [13], in assay [14] and in assay [15].
For `OCC(CO)(CO)COCC(CO)(CO)CO`, the outcome in assay [1], in assay [2], in assay [16], in [3], in [4] and in assay [5] was inactive. The result in [6], in assay [17], in assay [7], in assay [8], in assay [9] and in assay [10] was inactive. Further, the molecule was classed as inactive in [11], in assay [12], in assay [13], in assay [14] and in [15].
For `CC(=O)OCC=Cc1ccccc1`, the outcome in assay [1], in [2], in assay [16], in assay [3], in assay [4] and in assay [5] was inactive. In addition, the molecule was classed as inactive in [6], in assay [7], in [8], in assay [9], in assay [10] and in assay [11]. Further, the molecule was classed as inactive in assay [12], in assay [13], in assay [14] and in assay [15].
Turning to `CCCCNC(=O)NS(=O)(=O)c1ccc(C)cc1`, the result in assay [1], in [2], in assay [16], in assay [3], in [4] and in assay [5] was inactive. Also, the molecule was classed as inactive in assay [17], in assay [8], in assay [9], in assay [10], in [11] and in [13]. In addition, the call in assay [14] and in assay [15] was inactive.
For `O=c1cc(-c2ccccc2)oc2cc(O)cc(O)c12`, the call in [1], in assay [2], in assay [4], in assay [5], in assay [6] and in assay [18] was inactive. Moreover, the call in assay [17], in [8], in assay [9], in [10], in [11] and in [12] was inactive. For the same molecule, the call in assay [13] and in [14] was inactive. Also, the AC50 was 5.85 µM (active) in assay [3] and 25.9 µM (active) in [7].
Take `N#Cc1nc(Cl)c(Cl)c(Cl)c1Cl`: the molecule was classed as inactive in assay [1], in [3], in [8] and in assay [10]. The AC50 was 6.82 µM (active) in assay [2]; 3.14 µM (active) in assay [16]; 6.02 µM (active) in [4]; 4.74 µM (active) in assay [5]; 5.89 µM (active) in [6]; 5.53 µM (active) in [7]. The AC50 in assay [9] was 4.56 µM (active); in assay [11] it was 2.25 µM (active); in [13] it was 5.92 µM (active); in assay [14] it was 3.71 µM (active).
Turning to `O=C(O)c1cccc(C(F)(F)F)c1`, the result in assay [1], in assay [2], in [3], in assay [4], in assay [5] and in assay [6] was inactive. The outcome in assay [7], in assay [8], in assay [9], in assay [10], in assay [11] and in assay [12] was inactive. For the same molecule, the outcome in assay [13], in [14] and in assay [15] was inactive.
Turning to `COc1cc2ncnc(Nc3cccc(Cl)c3)c2cc1OC`, the molecule was classed as inactive in [1], in assay [2], in assay [16], in assay [3], in [4] and in [17]. Further, the molecule was called inactive in assay [8], in [10], in assay [11], in [12], in assay [13] and in assay [14]. In addition, the call in assay [15] was inactive. For the same molecule, the AC50 in assay [5] was 5.09 µM (active); in assay [9], 19.5 µM (active).

By AC50 is commonly meant the midpoint of the concentration-response curve, whichever way the signal moves.
